About 83,000 compounds went through this panel and 20% of them were active in at least one assay; those are over-represented in the sample as a whole.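 Interpretation: 100, growth as untreated; towards 0, rising growth inhibition; 0, no net growth; 0 to -100, cell death. Compounds scoring below 10 were considered active.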 Calls of active or inactive are those of the source.
Each molecule was assayed on NCI-H23 lung (assay: NCI-60 one-dose screen, 48 h (100 = growth as untreated, 0 = no growth, -100 = all killed)). Conditions: 10 µM unless noted.

SMILES	growth
O=C(/C=C/c1ccc2ccccc2c1)Nc1ncc(Cc2ccccc2)s1	80.3% (inactive)
O=C1c2cc3c(cc2-c2c1c1ccc(F)cc1c(=O)n2CCCN1CCOCC1)OCO3	40.6% (inactive)
C=C1CC[C@@H](C(=O)OC)Cc2nc(C)ccc21	97% (inactive)
CCN1CCN(C(=O)[C@]23CCC(C)(C)C[C@@H]2C2=CC[C@@H]4[C@@]5(C)C/C(=C/c6cccnc6)C(=O)C(C)(C)[C@@H]5CC[C@@]4(C)[C@]2(C)CC3)CC1	27.1% (inactive)
Nc1c(C(=O)Nc2cccc3ccccc23)sc2nc3c(cc12)CCCC3	23.1% (inactive)
CC(C)(C)c1cc(-n2c(-c3ccc(Cl)cc3)nc3cc(C(=O)Nc4ccc(Cl)cc4)ccc32)n[nH]1	32.8% (inactive)
Fc1ccc(Nc2nnc(-c3ccc(Cl)cc3)o2)cc1	95% (inactive)
O=C1/C(=C\c2ccc(Br)o2)SC(=S)N1CCc1ccc(O)cc1	49.7% (inactive)
CC(=O)c1c(C)[nH]c(-c2nc3ccc(N4CCN(C)CC4)cc3[nH]2)c1-c1ccc2c(c1)OCCO2	50.1% (inactive)
COc1ccc2[nH]c(-c3ccc(Cl)cc3)cc(=O)c2c1	94.5% (inactive)
CCC1C(=O)COC1=O (stereo not drawn)	95.7% (inactive)
COc1ccc(O)c(-c2cc(-c3ccc(Cl)cc3)c(C#N)c(=O)[nH]2)c1	69.6% (inactive)
C=C(C)[C@@H]1CC[C@]2(C)[C@H](CC[C@@H]3[C@H]4[C@H]5OC[C@@]4(CCC5(C)C)CC[C@]32C)[C@@]1(C)CCCN	83.3% (inactive)
CN1CCN(CCOc2ccc(-c3cnc4c(-c5cccc(F)c5)cnn4c3)cc2)CC1	62.6% (inactive)
Cc1cc(N(CCNc2ccnc3cc(Cl)ccc23)Cc2ccco2)nc(Cl)n1	14.2% (inactive)
COc1ccc(CCN2C(=O)C(C)(C)SC2=S)cc1OC	101% (inactive)
Cc1cc2nc3c4cc(O)ccc4n(CCN(C)C)c3nc2cc1C	-35.3% (active)
CCCCC(=O)OC1CCCCC1C (stereo not drawn)	97.3% (inactive)
COc1ccc2c(c1)c(-c1nc(-c3c[nH]c4ncccc34)cs1)cn2CCCN1CCCCC1	73.1% (inactive)

SMILES	growth
CC(=O)c1c(C)[nH]c(-c2nc3ccc(N4CCN(C)CC4)cc3[nH]2)c1-c1ccc(OCC2CCOCC2)cc1	36.6% (inactive)
Cc1nc([P+](c2ccccc2)(c2ccccc2)c2ccccc2)c(Sc2sc(-c3ccccc3)nc2[P+](c2ccccc2)(c2ccccc2)c2ccccc2)o1	3.75% (active)
NNC(=O)c1nc2ccccc2[nH]1	93.3% (inactive)
O=P(O)(c1ccccc1)c1ccccc1I	96.4% (inactive)
COc1ccc(OC)c(-c2c(C#N)c(-c3ccco3)nc3c2c(-c2ccccc2)nn3-c2ccccc2)c1	96.7% (inactive)
CNC(=O)c1cc(Oc2ccc3nc(NC(=O)Nc4ccc(Cl)cc4)sc3c2)ccn1	69% (inactive)
Clc1cc(Cl)cc(Nc2ccc3c(OCCCN4CCOCC4)cccc3n2)c1	77% (inactive)
N#CC1=C(N)Oc2c(c(N)nn2-c2ccccc2)C1c1ccc(Cl)cc1Cl (stereo not drawn)	103% (inactive)
CC(C)(C)c1ccc(OCCCCCCCN2CCNCC2)cc1	51.9% (inactive)
Cc1cc(Cl)nc(N(CCCNc2ccnc3cc(Cl)ccc23)Cc2ccco2)n1	8.17% (active)
CC1(C)NCCC[C@]2(C)[C@H]3CC[C@@H]4[C@H]5[C@H](C(=O)/C=C/c6ccccn6)CC[C@]5(CO)CC[C@@]4(C)[C@]3(C)CC[C@@H]12	72.9% (inactive)
NCCNc1nc(-c2ccccc2)nc2nc(-c3ccccc3)oc12	90.6% (inactive)
COc1cnc2c(c1)C(=O)c1c-2n(CCCNC(C)C)c(=O)c2cc([N+](=O)[O-])ccc12	-67.8% (active)
COc1cnc2c(c1)C(=O)c1c-2n(CCCNC2=NCCS2)c(=O)c2cc([N+](=O)[O-])ccc12	-47.1% (active)
CCC(c1ccc(OC)cc1)C(CC)c1ccc(O)c(CN2CCCCC2)c1 (stereo not drawn)	63.5% (inactive)
COc1cc2nc(Cl)nc(Nc3cccc(C(=O)/C=C/c4ccccc4)c3)c2cc1OC	68.6% (inactive)
CC1(C)C(=O)/C(=C\c2ccco2)C[C@]2(C)[C@H]3CC[C@@H]4[C@@H](C(=O)/C=C/c5ccco5)CC[C@@]4(C)[C@]3(C)CC[C@@H]12	92.8% (inactive)
CCCC1CCCCN1C(=O)OCC(C)C (stereo not drawn)	152% (inactive)
Cc1ccc(-c2nn(Cc3cn(-c4cc(C)nc5ccccc45)nn3)c3ncnc(N)c23)cc1	68.7% (inactive)
